Compound activity: PubChem, National Center for Advancing Translational Sciences (NCATS)
IL-1B inflam inh: qHTS for Inhibitors of Inflammasome Signaling: IL-1-beta AlphaLISA Primary Screen; THP-1 LPS/ATP IL-1B secretion, AlphaLISA, 16 h; stronger effect = lower value; activity change, % at 57.5 µM; actives 4.7% (n = 360,000); in the data active = activity change below about -50%; inconclusive = mostly about -30% to -49%
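THP-1 cells pretreated 1 hr with compounds (up to 57.5 uM final), then stimulated with LPS (250 ng/mL final) plus ATP (1.25 mM final); secreted IL-1B measured by AlphaLISA after 16 hr, decreased signal indicating inhibition.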
SW480 rereplic: A quantitative high throughput screen for small molecules that induce DNA re-replication in SW480 colon adenocarcinoma cells; SW480 DNA re-replication, Hoechst DNA content imaging, 48 h; Potency, µM (series often up to 46.1 µM), usual class: activators; actives 1.8% (n = 340,000); AID 624297, 2012; note: nearly all actives have a fitted effect of over 55% in size
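Compounds, transferred as 23 nL by pin tool, were incubated with cells for 48 hr; DNA content per nucleus was then quantified by Hoechst staining and fluorescence plate imaging.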
DT40 TDP1 CPT: qHTS for Inhibitors of human tyrosyl-DNA phosphodiesterase 1 (TDP1): qHTS in cells in presence of CPT; chicken DT40 Tdp1-/-;hTDP1 cells + 20 nM CPT, ATP luminescence, 48 h; Potency, µM (highest dose often 46.2 µM), usual class: inhibitors; actives 12% (n = 420,000); AID 686979, 2013; note: nearly all actives have a fitted effect of over 55% in size
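Cell growth measured by CellTiter-Glo luminescence after a minimum 48 h, 37 C compound exposure with 20 nM CPT in Tdp1-knockout DT40 cells stably expressing hTDP1, seeded 400/well; qHTS titration format.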
MCF10A rereplic: A quantitative high throughput screen for small molecules that induce DNA re-replication in MCF 10a normal breast cells; MCF 10A DNA re-replication, Hoechst nuclear intensity, 48 h; Potency, µM (doses to about 46.1 µM), actives largely listed as activators; actives 2.9% (n = 350,000); AID 624296, 2012; note: nearly all actives have a fitted effect of over 50% in size
BCR signal inh: qHTS Assay to Find Inhibitors of Chronic Active B-Cell Receptor Signaling; actives 0.05% (n = 340,000); Potency, µM (doses to about 46.1 µM), actives largely listed as inhibitors; ABC-DLBCL IkBa-CBG/CBR reporter, luminescence ratio, 4 h; active = well fitted inhibition curve with a large enough effect in the signal ratio, with a control signal flat, not every such curve was filed as active; inconclusive = small, poorly fitted or top-dose-only effect, or effect the other way, or a change in a side signal; the % refers to the signal ratio
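TMD8 ABC-DLBCL cells carrying doxycycline-inducible green luciferase fused to IkappaBalpha plus unfused red luciferase were exposed to compounds (up to 46 uM) for 4 hrs at 37C. Activity came from the overlap-corrected green/red luminescence ratio.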
TDP1 cell noCPT: qHTS for Inhibitors of human tyrosyl-DNA phosphodiesterase 1 (TDP1): qHTS in cells in absence of CPT. DT40 Tdp1-/- hTDP1 cells, no CPT, ATP luminescence, 48 h. Potency, µM (highest dose often 46.2 µM), actives largely listed as inhibitors. actives 15% (n = 420,000). AID 686978, 2013; note: nearly all actives have a fitted effect of over 55% in size
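No-CPT arm: Tdp1-/-;hTDP1 DT40 cells (400/well) plus compounds, incubated ≥48 hr at 37 °C. Readout CellTiter-Glo luminescence.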
Large screens that a line does not name were inactive. Shown are actives, neighbours in structure and some others; about 19% of the full set was active somewhere. Unless noted, calls come from the whole dose curve; as a rule, active = well fitted curve in the direction sought with a large enough effect; inconclusive = small, poorly fitted or top-dose-only effect, or another doubt; inactive = no such curve, though single readings can be large; an effect the other way counts as inactive or inconclusive.

COCCN1C[C@@H](CO)O[C@@H](n2cnc3c(N4CCCC4)ncnc32)C1	none (no result: SW480 rereplic, MCF10A rereplic, BCR signal inh)
O=C(O)CCCCN1C(=O)/C(=C\c2ccc(OCc3ccccc3)c(OCc3ccccc3)c2)SC1=S	IL-1B inflam inh -92.8, BCR signal inh inconclusive, TDP1 cell noCPT inconclusive
O=C(NC1CCCc2c1cnn2-c1ccc(F)cc1F)c1ccccc1N1CCOCC1 (stereo not given)	DT40 TDP1 CPT inconclusive, TDP1 cell noCPT 23µM
COc1ccc(O)c(C(=O)c2cc(C#N)c(=O)n(CC3CCCO3)c2)c1 (stereo not given)	DT40 TDP1 CPT inconclusive, TDP1 cell noCPT inconclusive
COc1ccc(N2CCN(C(=O)COC(=O)c3cccc(S(=O)(=O)Nc4cccc(C)c4)c3)CC2)cc1	DT40 TDP1 CPT 16µM, TDP1 cell noCPT inconclusive
O=C(CSc1ccc2ccccc2n1)NC1CC1	BCR signal inh inconclusive
Cc1ccc(S(=O)(=O)N2CCCCC2)cc1NC(=O)c1nn(C)c(=O)c2ccccc12	DT40 TDP1 CPT inconclusive, MCF10A rereplic inconclusive, TDP1 cell noCPT inconclusive
Cc1ccc2nc(N3C(=O)C(O)=C(C(=O)c4ccc(C)o4)C3c3cccc(O)c3)sc2c1 (stereo not given)	MCF10A rereplic 23µM, BCR signal inh inconclusive
COc1ccc(N(C)C(=O)c2onc3c2CCCC3)cc1	none
Nc1nnc(SCc2nc3scc(-c4ccccc4)c3c(=O)[nH]2)s1	DT40 TDP1 CPT 23µM, TDP1 cell noCPT 18µM
COc1ccc(CCNc2oc(COc3ccc(F)cc3)nc2C#N)cc1	DT40 TDP1 CPT 18µM, BCR signal inh inconclusive, TDP1 cell noCPT inconclusive
CCOC(=O)c1cc(-c2ccccc2)n(-c2cccc(C(=O)Nc3ccc(OCC)cc3)c2)c1C	DT40 TDP1 CPT inconclusive, TDP1 cell noCPT inconclusive (no result: IL-1B inflam inh, SW480 rereplic, MCF10A rereplic)
S=C(NCc1ccco1)NCC(c1ccco1)N1CCCCC1 (stereo not given)	IL-1B inflam inh inconclusive, SW480 rereplic inconclusive, TDP1 cell noCPT inconclusive
Cc1cccc(NC(=O)CCC(=O)Nc2nnc(C(F)(F)F)s2)c1	BCR signal inh inconclusive
COc1ccccc1/C=C/C(=O)OCC(=O)NNC(=O)c1ccccc1	TDP1 cell noCPT 18µM
CCOc1ccccc1C(=O)N(Cc1ccco1)Cc1ccccc1F	DT40 TDP1 CPT 21µM, TDP1 cell noCPT 21µM (no result: IL-1B inflam inh, SW480 rereplic, MCF10A rereplic, BCR signal inh)
CCOC(=O)Cc1c(C)nc2c(-c3ccccc3)c(C)[nH]n2c1=O	TDP1 cell noCPT inconclusive
COc1ccc(C(C(=O)NCc2ccccc2)N(Cc2ccco2)C(=O)c2snc(C(N)=O)c2N)cc1OC (stereo not given)	DT40 TDP1 CPT inconclusive, TDP1 cell noCPT inconclusive
CCN(CCCN(C)C)c1ccc(/C=C/c2ccnc3ccccc23)cc1	DT40 TDP1 CPT inconclusive, TDP1 cell noCPT 15.8µM (no result: IL-1B inflam inh, SW480 rereplic, MCF10A rereplic, BCR signal inh)
CCOC(=O)Cn1nc(NC(=O)c2cc(OC)cc(OC)c2)cc1C	DT40 TDP1 CPT inconclusive, MCF10A rereplic 21µM, BCR signal inh inconclusive, TDP1 cell noCPT inconclusive
CCCNC(=S)NC1CC2CCC(C1)N2Cc1ccccc1 (stereo not given)	DT40 TDP1 CPT inconclusive
CCC(=O)N(CCC(Cc1ccccc1)c1ccc2c(c1)OCO2)Cc1ccccc1F (stereo not given)	SW480 rereplic inconclusive, DT40 TDP1 CPT 7.31µM, MCF10A rereplic inconclusive, BCR signal inh inconclusive, TDP1 cell noCPT 4.61µM
COc1ccc(Cn2c(CNS(=O)(=O)c3ccc(Cl)s3)nc3cccnc32)cc1	DT40 TDP1 CPT inconclusive, TDP1 cell noCPT 16µM (no result: IL-1B inflam inh, SW480 rereplic, MCF10A rereplic, BCR signal inh)
O=C(Cn1nc2n(c1=O)-c1ccccc1SC2)N/N=C/c1cccs1	DT40 TDP1 CPT inconclusive, TDP1 cell noCPT inconclusive (no result: IL-1B inflam inh)
COc1ccc(CCN(C)C(=O)C2CCN(C(=O)Nc3ccccc3)CC2)cc1OC	none
S=C(NCc1ccccc1)NCc1ccc(Cl)cc1	DT40 TDP1 CPT inconclusive, BCR signal inh inconclusive
CCCCc1c(C)nc2c(-c3ccc(OC)cc3)c(C)[nH]n2c1=O	DT40 TDP1 CPT 16.4µM, TDP1 cell noCPT 10.3µM (no result: IL-1B inflam inh, SW480 rereplic, MCF10A rereplic, BCR signal inh)
CCCCC[C@@H]1C=C(C(=O)O)[C@H](c2ccc(F)cc2)N1S(=O)(=O)c1ccc(C)cc1	none
CCC(Oc1ccccc1F)C(=O)Nc1c(C(=O)c2ccccc2)oc2ccccc12 (stereo not given)	TDP1 cell noCPT inconclusive (no result: IL-1B inflam inh, SW480 rereplic, MCF10A rereplic, BCR signal inh)
NC(=S)N/N=C1\CC(n2nnn(-c3cccc(Cl)c3)c2=S)C2COC1O2 (stereo not given)	BCR signal inh inconclusive, TDP1 cell noCPT inconclusive
O=C(Nc1ccccc1)Nc1ccc(C(=O)N2CCCC2)cc1	IL-1B inflam inh inconclusive, SW480 rereplic inconclusive, DT40 TDP1 CPT 21µM, TDP1 cell noCPT 12µM
O=C(CCC(=O)N1CC2CCCN2c2ccccc21)NCc1ccccc1F (stereo not given)	DT40 TDP1 CPT 11.6µM, TDP1 cell noCPT 18.4µM (no result: IL-1B inflam inh, SW480 rereplic, MCF10A rereplic, BCR signal inh)
CN1CC(=O)N(CC(=O)Nc2ccc(OCc3ccccc3)cc2)C1=O	TDP1 cell noCPT inconclusive
O=C(CCn1c(=O)c2cccn2c2cccnc21)N1CCN(c2cccc(C(F)(F)F)c2)CC1	DT40 TDP1 CPT 14.6µM, TDP1 cell noCPT 9.2µM (no result: IL-1B inflam inh, SW480 rereplic, MCF10A rereplic, BCR signal inh)
COc1ccc2c(c1)CC=C1C2CCC2(C)C(=O)C(=NO)CC12 (stereo not given)	IL-1B inflam inh -88, SW480 rereplic inconclusive, DT40 TDP1 CPT inconclusive, MCF10A rereplic inconclusive, TDP1 cell noCPT inconclusive (no result: BCR signal inh)
Cc1cccc(NC(=O)C2CC(=O)n3cnnc3S2)c1 (stereo not given)	DT40 TDP1 CPT 4.6µM, TDP1 cell noCPT 5.8µM
CCCCNC(=O)c1sc2ncccc2c1-n1cccc1	DT40 TDP1 CPT 12µM (no result: IL-1B inflam inh, SW480 rereplic, MCF10A rereplic, BCR signal inh)
COc1ccc(-n2nnnc2/C=C\Nc2ccccc2C(=O)c2ccccc2)cc1	SW480 rereplic 10µM, DT40 TDP1 CPT 7.3µM, TDP1 cell noCPT 5.8µM
O=C1CNC(=S)N1CCCc1ccccc1	IL-1B inflam inh inconclusive
Cc1ccc(Nc2c([N+](=O)[O-])c(=O)oc3ccccc23)cc1	SW480 rereplic inconclusive, DT40 TDP1 CPT inconclusive, MCF10A rereplic inconclusive, TDP1 cell noCPT 12µM (no result: IL-1B inflam inh)
O=C(CSc1nc2c([nH]c3ccccc32)c(=O)n1-c1ccc(Cl)cc1)NC1CCCCC1	DT40 TDP1 CPT 10µM, TDP1 cell noCPT 15µM (no result: IL-1B inflam inh, SW480 rereplic, MCF10A rereplic, BCR signal inh)
COc1ccc(/C=C/CN2CCCC(C(=O)c3ccc(OC)c(F)c3)C2)cc1 (stereo not given)	IL-1B inflam inh -93, DT40 TDP1 CPT inconclusive, MCF10A rereplic inconclusive, TDP1 cell noCPT inconclusive
